FBA Mtb inh: inhibits M. tuberculosis FBA enzyme | purified M. tuberculosis FBA, fluorescence read-out | inhibition, % at 1 µM | hit rate 2.3% among 360,000; in the data active means inhibition above about 27%;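 further: 0% = vehicle and 100% = reference inhibitor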
Target sequence (P9WQA3 whole entry, looked up): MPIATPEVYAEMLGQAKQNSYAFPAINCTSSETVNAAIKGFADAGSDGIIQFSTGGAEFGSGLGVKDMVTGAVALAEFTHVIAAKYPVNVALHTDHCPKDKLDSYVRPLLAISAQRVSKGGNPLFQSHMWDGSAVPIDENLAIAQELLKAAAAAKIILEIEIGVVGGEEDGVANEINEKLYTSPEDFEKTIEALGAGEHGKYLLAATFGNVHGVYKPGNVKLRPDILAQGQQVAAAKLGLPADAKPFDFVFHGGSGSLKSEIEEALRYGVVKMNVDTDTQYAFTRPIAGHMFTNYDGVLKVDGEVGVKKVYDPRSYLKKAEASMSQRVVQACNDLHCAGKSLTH
GDH-TPI counter: GDH-TPI coupled enzyme inhibition counter-screen | inhibition, % at 4.8 µM | AID 588335 | GDH-TPI coupled enzyme counterscreen, NADH absorbance | hit rate 1.2% among 360,000;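 further: 0% = DMSO wells and 100% = wells lacking the enzyme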
CCHF vOTU inh: CCHFV vOTU protease inhibition; hit rate 0.55% among 370,000; Pep-AMC fluorescence; inhibition, % at 11.5 µM; further: 0% = vehicle wells with enzyme and 100% = no enzyme wells
BH1578 lux ind: inducers of Vibrio cholerae quorum light production without autoinducers; V. cholerae BH1578 lux reporter, luminescence, 6 h; activation, % at 18.7 µM; hit rate 0.16% among 350,000; AID 588436; in the data active means activation mostly above about 9.7%, no sharp cut-off
* = called active by the depositor; i = inactive; nt = no result given; + = active, no number. Compounds with a hit are over-represented: about 3.9% of the library has one in this group of screens. Unless noted, no stated cut-off is given here; in the data, active means inhibition above about 30%; inactive means the rest.

SMILES	FBA Mtb inh	GDH-TPI counter	CCHF vOTU inh	BH1578 lux ind
NS(=O)(=O)c1ccc(N/N=C/c2ccc(C(=O)O)cc2)c([N+](=O)[O-])c1	-19.7	66.7*	16.8	-0.6
CCN(CC)c1ccc(/C=N/NC(=O)Nc2ccccc2)cc1	15.4	32.2*	-4.7	-0.3
COc1ccc(-c2nc(N)n(C(=O)c3ccc(C)cc3)n2)cc1	5.5	6.4	4.9	-0.3
CS(=O)(=O)c1ccc2nc(NC(=O)c3cc4ccccc4o3)sc2c1	4.5	47.1*	7.6	-1.3
CC(C)=CCCC(C)CN1CCC(N2CCC(C(=O)N3CCOCC3)CC2)CC1 (centres undefined)	1.3	0.7	-8.9	-0.8
Cc1nn(C2CCS(=O)(=O)C2)c(Cl)c1/C=C/C(=O)OCC(=O)Nc1ccccc1[N+](=O)[O-] (centres undefined)	-1.3	0.6	2.9	0.1
Oc1c(Br)cc(/C=N/NC(=S)NCc2ccco2)cc1Br	11.1	32.9*	2.0	-0.4
CC(=O)Nc1nc2n(n1)C(c1ccc(Cl)cc1)C=C(C)N2 (centres undefined)	119.4*	12.4	-57.6	2.8
Cc1cc(C)cc(Nc2ccc(C(=O)O)cc2N)c1	117.9*	-3.1	-148.3	-0.3
CCCCNC(=O)/C(=C/c1ccccc1)NC(C)=O	0.0	4.8	-16.4	i
COc1ccccc1CNC(=O)COc1ccccc1C	0.2	8.4	-4.7	-0.3
Cc1cc(-c2ccco2)c(C#N)c2nc3ccccc3n12	1.6	30.8*	-1.2	i
Cn1c(=O)n(C)c2cc(/C=N/NC(=S)NCc3ccccc3)ccc21	0.7	34.0*	-0.2	i
CN(CC(=O)Nc1ccc(F)cc1)CC(=O)N(C)C1(C#N)CCCCC1	0.5	8.4	-0.8	-0.3
COc1cc(/C=C/C(=O)OCC(=O)N2CCc3ccccc3C2)ccc1O	2.9	56.7*	-4.6	-1.5
CC(=O)c1c(C)n(CCc2ccc(Cl)cc2)c2ccc(O)cc12	0.5	52.3*	-7.2	0.4
COc1ccc(Cn2nnnc2CN2CCc3ccccc32)cc1	2.1	16.7	-9.1	-0.2
COc1ccc(N=C2C(=Nc3ccc(OC)cc3)N(c3ccccc3)C(=S)N2C(=O)c2ccc(Cl)cc2)cc1	0.9	1.0	5.6	nt
CS(=O)(=O)c1nc(-c2ccccc2)c(-c2ccccc2)[nH]1	17.9	-6.6	-7.2	-0.5
COC(=O)c1sc(=S)n(Cc2ccccc2)c1C	5.2	46.2*	2.3	-0.9
Cc1cc(=O)oc2c3c(cc(OCC(=O)NCCC(=O)O)c12)OC(C)(C)CC3	+	25.3	-223.8	i
Cc1cccc(C(=O)NCCNC(=O)c2ccccn2)c1	-1.9	-10.6	4.6	i
NS(=O)(=O)c1ccc(N2N=C(c3ccccc3)CC2c2ccc(Br)cc2)cc1 (centres undefined)	187.4*	9.3	-71.6	i
CCc1ccc(N2CN=c3s/c(=C\c4ccccc4)c(=O)n3C2)cc1	-0.2	35.2*	1.0	-0.9
CCOC(=O)Nc1ccc(S(=O)(=O)Nc2onc(C)c2C)cc1	3.2	0.0	1.4	1.2
SMILES	FBA Mtb inh	GDH-TPI counter	CCHF vOTU inh	BH1578 lux ind
O=C(/C=C/c1ccco1)Nc1scc(-c2ccccc2)c1C(=O)O	1.9	66.2*	1.5	-0.4
CCS(=O)(=O)Nc1ccc(C2=NN(C(=O)c3ccco3)C(c3cccs3)C2)cc1 (centres undefined)	2.2	46.4*	26.1	-1.3
CC(c1ccccc1)n1c(CO)nc2ccccc21 (centres undefined)	0.4	2.6	11.3	i
O=C1OCCN1C(=O)[C@H]1[C@H](c2ccc([N+](=O)[O-])cc2)C(c2ccc(F)cc2)=NN1c1ccc(Br)cc1	0.6	30.0	31.7*	-3.1
O=C(O)c1cc2c(ccc3ccccc32)oc1=O	+	9.7	-230.7	-0.3
CC(=O)NC(NC(C)=O)c1ccc(N(C)C)cc1	-1.7	46.8*	8.8	-0.3
Cc1ccc2sc(-c3ccc(NC(=O)/C=C\C(=O)O)cc3)nc2c1	+	22.0	-323.3	-0.3
CCOC(=O)Cc1csc(NC(=O)CC(C)(C)C)n1	3.5	-1.2	29.6*	0.4
Cc1sc(=NC(=O)c2ccco2)n(C)c1-c1ccc(F)cc1	-1.6	26.0	9.8	i
O=C(NCc1cccnc1)/C(=C\c1ccc(-c2ccc(Br)cc2)o1)S(=O)(=O)c1ccccc1	-0.6	32.2*	6.7	i
C(#CCN1CCOCC1)COCc1ccccc1	-0.3	-8.2	5.4	-0.2
CNc1cncc(-c2ccc(OC)cc2)n1	172.4*	19.5	-213.0	-0.9
C[C@@H]1CN([C@@H](C)CO)C(=O)c2cc(Br)cnc2O[C@H]1CN(C)C(=O)NC1CCCC1	-1.7	0.0	4.8	i
Nc1ccc(-c2nc3ccc([N+](=O)[O-])cc3[nH]2)cc1	2.0	22.3	22.3	i
Cc1cccc(-n2c(O)c(C=Nc3ccccc3-c3n[nH]c(=S)[nH]c3=O)c3ccccc3c2=O)n1	5.1	37.2*	23.4	-0.5
Fc1ccc(-c2ccnc3nc(N4CCOCC4)nn23)cc1	51.5*	8.3	-48.5	-4.6
O=c1cc(-c2cc3ccccc3o2)c2cc(O)ccc2o1	-0.3	15.5	nt	-0.3
O=c1oc2cc(O)ccc2cc1-c1nc2ccccc2o1	+	nt	-402.4	nt
Nc1nc(SCC(=O)c2ccc([N+](=O)[O-])cc2)n[nH]1	-0.4	8.1	-14.9	-0.1
O=C(NCc1cccs1)c1cc2c(s1)-c1ccccc1OC2	+	21.6	-291.3	nt
Cc1ccc(N=C2NC(=O)/C(=C\c3ccsc3)S2)c(C)c1	-2.5	32.7*	22.8	-0.5
Cn1ccc(C(=O)OCC(=O)Nc2ccccc2Cl)n1	3.2	-5.4	6.4	0.9
Cc1ccccc1NC(=S)N/N=C/c1ccc(O)cc1O	1.5	56.2*	1.2	i
COc1ccccc1/C=N/OC(=O)c1ccc(C)cc1	-0.8	12.2	-4.0	i
O=C(C[C@H]1CC[C@@H](NC(=O)Nc2ccc3c(c2)OCO3)[C@@H](CO)O1)NCc1ccccc1	nt	nt	-5.5	nt
SMILES	FBA Mtb inh	GDH-TPI counter	CCHF vOTU inh	BH1578 lux ind
O=[N+]([O-])c1ccc(O)c(C=NNc2ccc(S(=O)(=O)O)cc2)c1	-9.0	51.8*	16.4	-5.6
COCc1ccc(-c2ccc3c(c2)c(C#Cc2ccsc2)c(-c2cc(OC)cc(OC)c2)n3C)cc1	2.8	33.5*	1.3	1.0
NC(=S)c1cc2ccc(O)cc2oc1=O	+	16.2	-57.4	i
O=S(=O)(Nc1ccc(N2CCOCC2)nn1)c1ccccc1	2.8	-3.1	5.7	-0.6
COc1ccccc1C(=O)Nc1nnc(-c2ccco2)s1	1.1	32.7*	-16.6	-0.9
O=C(Nc1cccc(C(F)(F)F)c1)c1cc2c(s1)-c1ccccc1OC2	13.9	10.0	-39.1	0.0
COc1cc(C2Nc3ccc4ccccc4c3C3=C2C(=O)CC(C)(C)C3)ccc1OC(C)C(=O)O (centres undefined)	183.2*	4.3	-186.4	-1.6
Cc1occc1C(=O)Nc1c(Cl)cccc1Cl	-1.6	-5.6	14.4	0.5

Screens from PubChem BioAssay.
